# Reference: the supplement of paper PMC10338343
# ± gives the standard deviation.
# Tested on: EfPiwi piRISC loaded with L1MC piRNA (26 nt)
# Assay: pre-steady-state target cleavage rate (min^-1); auxiliary factor: 500 nM Ephydatia muelleri Gtsf1; guide: L1MC piRNA 5'p-UAACUAAAUACUAUGCAAGCUGUAGG; MIWI and MILI are mouse PIWI proteins and EfPiwi is from a freshwater sponge; tags in brackets are library labels; higher = faster piRNA-guided slicing of the target
# Method: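 Cleave-'n-Seq: a library of target RNAs (target site in constant flanks) at […] was incubated with 1 nM active freshwater sponge Ephydatia fluviatilis Piwi piRISC (synthetic 5'-monophosphorylated piRNA guide) with or without 500 nM EmGtsf1 at 33 °C for 1 min to 16 h. Uncleaved targets were sequenced and the pooled three trials fitted to a burst-and-steady-state model to give the pre-steady-state cleavage rate (min^-1). Sequence is the target site only. Fits with R² ≤ 0 are excluded.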
row,Sequence,pre-steady-state target cleavage rate
1,UCCUCUCUACAGCUUGCAUAGUAUUUAGUUA,0.0164 ± 0.006
2,UCCUGGAUCAGCUUGCAUAGUAUUGAGUUA,0.00662 ± 0.0024
3,UCCUCCUACAGCAAGCAUAGUAUUUAGUAA,0.00371 ± 0.0026
4,UCCUGGAUCAGCUAGCAUAGUAUUAAGUUA,0.00318 ± 0.002
5,UCCUCCUACUGCUUGCAUAGUAUAUAGUUA,0.0123 ± 0.0054
6,UCCUGCUACAGCUUGCAUAGUUUUUAGUAA,0.00424 ± 0.0013
7,UCCUGCUACUGCUUGCAUAGUAUUUAGUUA,0.00883 ± 0.003
8,UCCUGGAUCACCUUGCAAAGUAUUUAGUUA,0.00506 ± 0.0019
9,UCCUGGAACAGGUUGGAUAGUAUUUAGUUA,0.00375 ± 0.0014
10,UCCUCCUACAGCUAGCAUAGUAUUUUGUUA,0.0077 ± 0.0035
11,UCCUGGAUGAGCAUGCAUAGUAUAUAGUUA,0.00333 ± 0.0032
12,UCCUGGUUCAGCUUGCAUAGUAUUAAGUUA,0.00579 ± 0.0021
13,UCCUCCUACAGCUUGCAUAGAUAUUUAGUUA,0.00501 ± 0.0032
14,UCCUCCUACAGCUUGCAUAGUAUUUGAGUUA,0.00541 ± 0.0025
15,UCCUGGUACAGCUUGCAUCGUAUUUAGUUA,0.00642 ± 0.0025
16,UCCUGGAUCAGUUGCAUAGUAUUUAGUUA,0.0258 ± 0.0051
17,UCCUCCUACAGCUAGCAUAGAAUUUAGUUA,0.00325 ± 0.0019
18,UCCUCCUAGCAGCUUGCAUAGUAUUUAGUUA,0.0339 ± 0.0083
19,UCCUGCUACAGGUUGCAUUGUAUUUAGUUA,0.00597 ± 0.0023
20,UCCUGGAUGUCGAACGUAUGUAUUUAGAUUA,< 0.0001

row,Sequence,pre-steady-state target cleavage rate
1,UCCUGCUACAGGUUGCAUAGUAUUUUCAAA,0.00243 ± 0.0019
2,UCCUGGAUGUCCUUACAUAGUAUUUAGUUA,0.00492 ± 0.0036
3,UCCUGGAUGUCCUUGCAUAGUAUUUAGAUA,0.00461 ± 0.0029
4,UCCUGGAUGUCCUUGCAUAGUAUUUGAGUUA,0.00517 ± 0.0037
5,UCCUGGAUCAGCUUCCAUAGUAUUUAGUUA,0.00321 ± 0.0017
6,UCCUCCUACAGCUUCGAUAGUAUUUAGUUA,0.0137 ± 0.0042
7,UCCUGGAUGUGCUUGCAUAGUAUUUAAUUA,0.113 ± 0.038
8,UCCUGGAACAGCUUGCAUAGUAUUUAGUUG [g2:g23:cont:t1G],0.0115 ± 0.0034
9,UCCUCCUACAGCUUGGAUUGUAUUUAGUUA,0.0225 ± 0.0082
10,UCCUGGAACAGCUUGCAUAGUAGUUUAGUUA,0.0047 ± 0.0024
11,UCCUCCUACAGCUUGCAUAGUAUUUACAUA,0.00441 ± 0.0028
12,UCCUGGUACAGCUAGCAAAGUAUUUAGUUA,0.00688 ± 0.0029
13,UCCUGGAUCAGCUUCCAAAGUAUUUAGUUA,0.00404 ± 0.0027
14,UCCUCCUACAGCUUGCAUAGUAUCUUAGUUA,0.0254 ± 0.011
15,UCCUGGAUCAGCUUGCAUAGUAUAAAGUUA,0.00752 ± 0.0027
16,UCCUCCUACUGCUUGGAUAGUAUUUAGUUA,0.064 ± 0.012
17,UCCUGCUACAGCUUACAUAGUAUUUAGUUA,0.0151 ± 0.0038
18,UCCUCCUACAGCUUGCAUAGUAUUUAGAUUA,0.0103 ± 0.0044
19,UCCUGGUACAGCUUGCAAAGUAUUUUGUUA,0.00296 ± 0.0029
20,UCCUGGUACAGCUUGCAUAGUAUUUUGUAA,0.00379 ± 0.0027
